Screening data (PubChem)
Hits are enriched below; roughly 3.5% of the tested compounds scored in any of these assays.
Tau fibril FP: tau fibrillization inhibition (FP); P10636; K18 P301L tau heparin fibrillization, Alexa594 FP, 6 h; Potency, µM (doses to about 57.7 µM), without a hit: at the highest dose activity, negative = inhibition, hits mostly inhibitors; 280,000 tested, 0.39% active; note: nearly all actives have a fitted effect of over 55% in size
Target sequence (P10636 561-689 P618L limits assumed): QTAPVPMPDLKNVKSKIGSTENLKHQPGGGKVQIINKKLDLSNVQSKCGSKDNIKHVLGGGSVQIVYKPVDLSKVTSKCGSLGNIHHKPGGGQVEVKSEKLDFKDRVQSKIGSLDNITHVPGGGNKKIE
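Read-out: fluorescence polarization of Alexa 594-labeled tau (0.24 uM), 555 nm excitation, 632 nm emission. Mixtures held 15 uM unlabeled K18 P301L, compound and 20 uM heparin, pH 7 acetate buffer, incubated 6 hr at 37 C.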
Tau fluor counter: counter-screen for tau fibril formation inhibitors; AID 1463; Potency, µM (series often up to 57.7 µM), for inactives: at the highest dose activity change, negative = decrease; 280,000 tested, 0.93% active; tau K18 P301L Alexa594 fluorescence, heparin fibrillization; note: nearly all actives have a fitted effect of over 55% in size
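Human tau K18 P301L (15 uM unlabeled, 0.24 uM Alexa 594-labeled) in 100 mM sodium acetate pH 7 with 20 uM heparin, 6 hr at 37 C. ThT 30 uM added, 1 hr ambient; Alexa 594 FP and total fluorescence read at 555/632 nm.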
TRb-SRC2 inh: disrupts binding of human TR beta to SRC2 | TRbeta-SRC2 peptide binding, fluorescence polarization; receptor liganded with 1 µM T3 | Potency, µM (series often up to 106 µM), for inactives: at the highest dose activity change, negative = inhibition, usual class: inhibitors | 280,000 tested, 0.065% active | P10828;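 note: plate controls were bound peptide for no effect and peptide without receptor for full effect; nearly all actives have a fitted effect of over 50% in size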
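Fluorescence polarization of 20 nM Texas Red SRC2 peptide with 0.6 uM human TRb ligand-binding domain, in Tris buffer with 1uM T3 and 5% DMSO. Incubated 5 hr ambient; normalized to unbound and bound controls.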
Tau fibril ThT: blocks human tau fibril formation measured by thioflavin T | P10636 | recombinant tau K18 P301L (four-repeat tau fragment), heparin-induced fibrillization, ThT fluorescence | Potency, µM (titrated, usually from 57.4 µM), without a hit: top-dose activity, negative = inhibition, hits mostly inhibitors | 270,000 tested, 2.1% active | AID 1460; note: nearly all actives have a fitted effect of over 55% in size
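Recombinant human tau K18 fragment […] carrying P301L, 15 uM unlabeled plus 0.24 uM Alexa 594-labeled, was fibrillized with 20 uM heparin in 100 mM sodium acetate pH 7 for 6 hr at 37 C; 30 uM ThT fluorescence read after 1 hr.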
TexasRed fluor: Texas Red fluorescence interference in TRb-SRC2 counter-screen. TRb/SRC2 Texas Red total fluorescence interference. Potency, µM (series often up to 106 µM), for the others: top-dose fluorescence change, negative = quenching. 280,000 tested, 0.29% active. AID 1479; active = well fitted curve in either direction with a large enough effect; inconclusive = small, poorly fitted or top-dose-only effect
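Human TRβ ligand-binding domain (0.6 uM) and Texas Red SRC2 peptide (20 nM) in Tris buffer with 1 uM T3 and 5% DMSO were incubated with pinned compound for 5 hr at ambient temperature. Total fluorescence was computed as S + 2P (555/632 nm).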
JMJD2E inh: inhibitors of human JMJD2E histone demethylase. JMJD2E catalytic domain, FDH-coupled NADH fluorescence (FDH is formaldehyde dehydrogenase). Potency, µM (top dose mostly 57.1 µM), without a hit: at the highest dose activity change, negative = inhibition, most hits filed as inhibitors. 230,000 tested, 1.6% active; active = well fitted inhibition curve with a large enough effect, not every such curve was filed as active; inconclusive = small, poorly fitted or top-dose-only effect, or another doubt; inactive = no such curve, though single readings can be large or run the other way;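 note: 0% = wells with enzyme and -100% = buffer wells without enzyme; nearly all actives have a fitted effect of over 50% in size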
Target sequence (B2RXH2 1-337 limits assumed): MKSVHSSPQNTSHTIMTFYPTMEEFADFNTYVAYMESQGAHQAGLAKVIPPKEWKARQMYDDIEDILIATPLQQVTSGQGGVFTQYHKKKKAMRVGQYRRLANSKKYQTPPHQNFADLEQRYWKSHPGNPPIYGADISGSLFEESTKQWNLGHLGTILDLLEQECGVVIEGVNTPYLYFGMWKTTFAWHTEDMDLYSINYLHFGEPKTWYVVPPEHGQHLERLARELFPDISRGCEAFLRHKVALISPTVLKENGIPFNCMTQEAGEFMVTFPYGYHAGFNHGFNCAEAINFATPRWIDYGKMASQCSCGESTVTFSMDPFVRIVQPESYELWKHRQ
* hit, by the source's call; ? = inconclusive; . = no result shown; [ ] = remark or other dose. Unless noted, calls come from the whole dose curve; as a rule, active = well fitted curve in the direction sought with a large enough effect; inconclusive = small, poorly fitted or top-dose-only effect, or another doubt; inactive = no such curve, though single readings can be large; an effect the other way counts as inactive or inconclusive. Unless noted, % is set by controls: 0 for no effect and ±100 for the full control effect; potency is the fitted concentration of half-maximal effect.

SMILES	Tau fibril FP	Tau fluor counter	TRb-SRC2 inh	Tau fibril ThT	TexasRed fluor	JMJD2E inh
Cc1ccc(Cl)cc1N1CCN(C(=O)c2ccc(CS(=O)(=O)c3ccc(Br)cc3)o2)CC1	3%	-19%	-7%	-5%	1000µM*[quencher]	.
O=C(O)c1cc(/C=C/c2ccc(N3CCOCC3)cc2)nc2ccccc12	11%	-19%	4%	?	-3%	?
O=C(/C=C/c1cccc(O)c1)c1ccc(N2CCOCC2)cc1	-6%	?	1%	3.5µM*	-4%	-4%
CC(C)n1c(=O)[nH][nH]c1=S	?	-26%	2%	28µM*	-1%	3.2µM*
C=CCn1c(C)cc(-c2csc(N)n2)c1C	?	?	-3%	16µM*	1%	-4%
CC1=C(C#N)C(=O)NC(=O)/C1=C/c1ccc(-c2ccc(S(N)(=O)=O)cc2)o1	-18%	?	-7%	16µM*	-1%	?
CC(=O)N1CCN(c2cc(N3CCCC3)c(F)cc2[N+](=O)[O-])CC1	-18%	-13%	-6%	?	-1%	-6%
CC(=O)c1cccc(NC(=O)Cn2c(=O)c(CNc3ccc(C)cc3)cc3cc4c(cc32)OCCO4)c1	?	18µM*[quencher]	-2%	-17%	-1%	.
Cc1ccc2nc(NC(=O)C3CCN(S(=O)(=O)c4cc([N+](=O)[O-])ccc4Cl)CC3)sc2c1	6%	?	9%	?	-14%	-3%
c1ccc(Cn2c(SCCN3CCOCC3)nnc2-c2cccnc2)cc1	-5%	-2%	1%	-6%	-2%	?
COC(=O)c1cc(C)[nH]c2c(C)cc3nc4ccccc4c3c12	?	25µM*[quencher]	-14%	?	-2%	?
O=C(O)c1cccc(CN2C(=O)S/C(=C/c3ccccc3[N+](=O)[O-])C2=O)c1	?	-16%	0%	?	0%	6%
Cc1c(C#N)c2ccccc2n1CC(=O)NCc1cccnc1	-2%	-5%	-7%	-3%	-3%	14%
C=C(C(C)=O)C(O)c1ccco1 (stereo unspecified)	?	-24%	-4%	28µM*	0%	?
COc1cccc(C2C3=C(CCCC3=O)Nc3[nH]n(-c4ccccc4)c(=O)c32)c1 (stereo unspecified)	9%	2%	-3%	-2%	2%	3%
COc1ccc(Nc2cc(C)c3cc(NC(=O)Cc4c(F)cccc4Cl)ccc3n2)cc1	?	7.9µM*[quencher]	5%	?	7%	.
Cc1ccc(N=Nc2c(N)[nH]n3c(=O)c4c(nc23)CCCC4)cc1	2%	-13%	-1%	1.4µM*	-2%	-6%
COc1cc2c(cc1OC)CN(S(=O)(=O)c1cccs1)CC2	-3%	-6%	-2%	5%	0%	-5%
CC1(OC(=O)CCc2ccccc2)C(=O)C=C2C=C3CCCN3C=C2C1=O (stereo unspecified)	?	-24%[11.6 µM]	-3%[11.2 µM]	3.5µM*	-2%[11.2 µM]	18µM*
CC(=O)CSc1nsc(SCC(C)=O)c1C#N	?	-28%	-3%	16µM*	-9%	-10%
CCOC(=O)N1CCN(Cc2nc3cc(NC(=O)c4ccccc4OC)ccc3n2C(C)C)CC1	4%	-6%	-3%	-11%	8%	.
CCOC(=O)c1c(C)oc2c1c(C=NCC1CCCO1)c(O)c1ccccc12 (stereo unspecified)	-2%	-27%	1%	?	3%	5%
Cc1ccc(C)c(S(=O)(=O)N2CCN(Cc3ccc(O)c4ncccc34)CC2)c1	9%	-11%	5%	-14%	-2%	3.5µM*
C[C@@H]1C(c2cccc(Cl)c2)=NN(c2ccc(Br)cc2)[C@H]1C(=O)N1CCOC1=O	-7%	14µM*[quencher]	3%	?	-2%	.
COCCNC(=S)N(CCc1c(C)[nH]c2ccccc12)Cc1ccco1	?	?	2%	-13%	-1%	3%
SMILES	Tau fibril FP	Tau fluor counter	TRb-SRC2 inh	Tau fibril ThT	TexasRed fluor	JMJD2E inh
COc1ccc(NC(=O)Cn2c(=O)n(Cc3ccccc3)c(=O)c3oc4ccccc4c32)cc1Cl	28µM*	-28%	-2%	?	-1%	.
O=C(Nc1ccc(S(=O)(=O)Nc2ncccn2)cc1)c1ccc2ncsc2c1	0%	-14%	6%	-19%	1%	3.2µM*
CC1CCN(C2=C(NS(=O)(=O)c3ccccc3)C(=O)c3ccccc3C2=O)CC1	?	11µM*[quencher]	1%	13µM*	-2%	?
CCCCC(=O)Nc1ccc(N2CCN(S(C)(=O)=O)CC2)cc1	7%	3%	5%	-7%	1%	?
COc1ccc(NC(=O)Cn2c(=O)c3ccccc3n3nncc23)cc1Cl	-2%	-2%	-2%	-6%	0%	.
O=C(O)c1cc(/C=C/c2ccc(N3CCOCC3)c([N+](=O)[O-])c2)nc2ccccc12	-5%	-22%	-2%	14µM*	-2%	-3%
O=C1C(Cl)=C(N2CCN(Cc3ccccc3)CC2)C(=O)N1c1ccccc1	25µM*	?	-4%	16µM*	-9%	-5%
NC(C(=O)N[C@@H]1C(=O)N2C(C(=O)O)=C(Cl)CS[C@H]12)c1ccccc1 (stereo partly specified)	?	-15%	8%	28µM*	0%	?
CCCCC[n+]1ccn(C2=C([O-])c3ccccc3C(=O)/C2=N\S(=O)(=O)c2ccccc2)c1	-4%	-24%	-1%	?	-4%	-15%
OC[C@@H]1[C@@H](c2ccc(F)cc2)C(c2cccc(Cl)c2)=NN1c1ccccc1	4%[81.3 µM]	40µM*[quencher]	-1%	?	-2%	.
O=C(NCc1ccncc1)Nc1ccccc1	2%	-7%	1%	-8%	-4%	-5%
CC(=O)c1cccc(NS(=O)(=O)c2ccc3c(c2)NC(=O)CC(=O)N3)c1	-2%	1%	0%	8%	-2%	.
COc1ccc(N=C2S/C(=C\c3ccc(OC(C)C(=O)O)c(OC)c3)C(=O)N2CCc2c[nH]c3ccccc23)cc1 (stereo unspecified)	-2%	?	-5%	28µM*	-3%	-8%
N#CC1=C(SCC(N)=O)NC2=C(C(=O)c3ccccc32)C1c1ccc(Cl)cc1 (stereo unspecified)	?	?	2%	14µM*	-2%	1%
CCOc1cc(C2C(C(=O)OC)=C(C)NC3=C2C(=O)c2ccccc23)c(Br)cc1OC (stereo unspecified)	0%	16µM*[quencher]	2%	?	-4%	.
COc1ccc(OC)c(NC(=O)c2noc3c2CCCC3)c1	1%	-28%	-9%	-9%	2%	.
CCc1ccc(-c2cn3nc(C)c(C)nc3n2)cc1	?	-13%	2%	?	0%	28µM*
CC(C)(C)C(=O)OCOP(=O)(OCOC(=O)C(C)(C)C)C(C)(Oc1ccc(O)cc1)P(=O)(OCOC(=O)C(C)(C)C)OCOC(=O)C(C)(C)C	8%	1%	6%	-18%	8%	.
CCOC(=O)c1cc2cc([N+](=O)[O-])ccc2oc1=O	0%	-5%	3%	-8%	-1%	2%
